Test results taken from the supplement of paper PMC10849652.
Of roughly 7,900 targets only a part is listed; those with a hit were picked by preference. About 0.6% of all pairs of compound and target were hits.

compound: C1COCCN1CCN2C3=CC=CC=C3N=C2NC(=O)C4=CC(=CC=C4)[N+](=O)[O-] [IRAK-1-4 Inhibitor I]; test: log2 fold change, soluble protein after heating vs DMSO (PISA); higher = thermal stabilisation; K562 cells, 10 uM, 30 min; active = over 0.2 and 3.5 SD of the protein, either way, in both replicates (recomputed)
In short: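 K562 cells at 2×10^6 cells/mL were treated for 30 min with 10 μM compound, and aliquots were heated for 3 min over 48°C-58°C before pooling. Extraction used PBS with 0.5% NP-40 at 4°C, and soluble protein was the supernatant after 21,000xg for 90 min, measured by TMTpro 16plex LC-MS/MS with channel sums equalised. Thermal stability values, relative to control samples and from duplicates, are log2 fold changes.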

Chain of UniProt Q9ULC5 (Q9ULC5 whole entry, looked up): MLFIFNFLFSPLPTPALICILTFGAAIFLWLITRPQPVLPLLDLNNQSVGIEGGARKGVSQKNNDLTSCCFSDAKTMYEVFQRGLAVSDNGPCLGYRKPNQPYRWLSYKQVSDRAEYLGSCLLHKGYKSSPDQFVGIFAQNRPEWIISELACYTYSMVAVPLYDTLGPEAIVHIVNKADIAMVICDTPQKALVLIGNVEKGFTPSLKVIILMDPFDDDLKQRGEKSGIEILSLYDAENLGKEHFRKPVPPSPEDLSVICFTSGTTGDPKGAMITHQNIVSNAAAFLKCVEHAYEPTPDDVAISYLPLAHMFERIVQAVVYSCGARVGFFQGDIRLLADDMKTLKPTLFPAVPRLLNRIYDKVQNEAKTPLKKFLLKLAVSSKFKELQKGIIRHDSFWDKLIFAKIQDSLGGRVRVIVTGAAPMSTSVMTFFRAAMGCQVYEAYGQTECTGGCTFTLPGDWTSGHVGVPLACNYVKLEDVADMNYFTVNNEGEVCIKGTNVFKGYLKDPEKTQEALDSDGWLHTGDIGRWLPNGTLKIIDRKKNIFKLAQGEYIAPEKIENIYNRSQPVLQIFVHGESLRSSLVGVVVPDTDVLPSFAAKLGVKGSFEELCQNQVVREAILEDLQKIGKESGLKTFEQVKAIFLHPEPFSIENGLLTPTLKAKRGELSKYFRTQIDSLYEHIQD
Chain of UniProt P49189 (P49189 whole entry, looked up): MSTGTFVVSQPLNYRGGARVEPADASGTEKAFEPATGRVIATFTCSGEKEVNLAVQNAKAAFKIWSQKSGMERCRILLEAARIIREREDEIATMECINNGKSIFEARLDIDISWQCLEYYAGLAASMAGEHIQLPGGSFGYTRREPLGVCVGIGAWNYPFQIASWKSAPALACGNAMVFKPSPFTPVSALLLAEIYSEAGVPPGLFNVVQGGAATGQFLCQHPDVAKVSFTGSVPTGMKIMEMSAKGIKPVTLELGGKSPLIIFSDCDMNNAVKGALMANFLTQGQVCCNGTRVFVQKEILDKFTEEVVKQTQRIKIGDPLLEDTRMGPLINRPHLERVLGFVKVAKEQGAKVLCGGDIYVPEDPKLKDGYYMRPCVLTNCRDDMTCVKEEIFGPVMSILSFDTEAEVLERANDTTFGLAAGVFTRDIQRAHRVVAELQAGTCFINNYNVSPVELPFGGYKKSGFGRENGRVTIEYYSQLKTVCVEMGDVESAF
Chain of UniProt P10398 (P10398 whole entry, looked up): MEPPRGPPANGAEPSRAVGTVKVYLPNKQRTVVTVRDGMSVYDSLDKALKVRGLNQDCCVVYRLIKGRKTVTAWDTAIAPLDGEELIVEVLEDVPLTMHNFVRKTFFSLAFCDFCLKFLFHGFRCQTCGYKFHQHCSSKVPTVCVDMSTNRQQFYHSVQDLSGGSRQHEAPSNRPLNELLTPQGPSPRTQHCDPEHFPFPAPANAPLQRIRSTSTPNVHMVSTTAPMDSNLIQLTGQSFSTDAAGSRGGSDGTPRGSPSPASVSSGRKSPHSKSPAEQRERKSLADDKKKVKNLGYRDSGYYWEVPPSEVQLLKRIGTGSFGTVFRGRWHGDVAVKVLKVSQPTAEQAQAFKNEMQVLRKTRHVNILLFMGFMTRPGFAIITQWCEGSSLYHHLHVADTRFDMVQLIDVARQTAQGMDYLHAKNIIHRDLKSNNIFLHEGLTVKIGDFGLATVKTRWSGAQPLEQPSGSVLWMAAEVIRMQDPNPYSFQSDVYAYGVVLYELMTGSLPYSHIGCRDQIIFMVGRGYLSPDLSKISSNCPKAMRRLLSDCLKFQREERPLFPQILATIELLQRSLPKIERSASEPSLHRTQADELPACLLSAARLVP
Chain of UniProt P42025 (P42025 whole entry, looked up): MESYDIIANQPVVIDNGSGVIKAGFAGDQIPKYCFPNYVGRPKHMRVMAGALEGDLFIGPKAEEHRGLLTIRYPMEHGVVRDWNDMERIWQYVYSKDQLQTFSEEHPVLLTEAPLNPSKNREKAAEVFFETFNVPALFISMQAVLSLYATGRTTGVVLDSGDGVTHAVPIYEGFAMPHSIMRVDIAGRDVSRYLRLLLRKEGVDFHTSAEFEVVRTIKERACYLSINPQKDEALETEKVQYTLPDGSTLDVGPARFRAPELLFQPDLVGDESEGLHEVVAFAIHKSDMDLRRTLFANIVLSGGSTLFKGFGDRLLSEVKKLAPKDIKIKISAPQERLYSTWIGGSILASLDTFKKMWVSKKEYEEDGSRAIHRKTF
Chain of UniProt O60566 (O60566 whole entry, looked up): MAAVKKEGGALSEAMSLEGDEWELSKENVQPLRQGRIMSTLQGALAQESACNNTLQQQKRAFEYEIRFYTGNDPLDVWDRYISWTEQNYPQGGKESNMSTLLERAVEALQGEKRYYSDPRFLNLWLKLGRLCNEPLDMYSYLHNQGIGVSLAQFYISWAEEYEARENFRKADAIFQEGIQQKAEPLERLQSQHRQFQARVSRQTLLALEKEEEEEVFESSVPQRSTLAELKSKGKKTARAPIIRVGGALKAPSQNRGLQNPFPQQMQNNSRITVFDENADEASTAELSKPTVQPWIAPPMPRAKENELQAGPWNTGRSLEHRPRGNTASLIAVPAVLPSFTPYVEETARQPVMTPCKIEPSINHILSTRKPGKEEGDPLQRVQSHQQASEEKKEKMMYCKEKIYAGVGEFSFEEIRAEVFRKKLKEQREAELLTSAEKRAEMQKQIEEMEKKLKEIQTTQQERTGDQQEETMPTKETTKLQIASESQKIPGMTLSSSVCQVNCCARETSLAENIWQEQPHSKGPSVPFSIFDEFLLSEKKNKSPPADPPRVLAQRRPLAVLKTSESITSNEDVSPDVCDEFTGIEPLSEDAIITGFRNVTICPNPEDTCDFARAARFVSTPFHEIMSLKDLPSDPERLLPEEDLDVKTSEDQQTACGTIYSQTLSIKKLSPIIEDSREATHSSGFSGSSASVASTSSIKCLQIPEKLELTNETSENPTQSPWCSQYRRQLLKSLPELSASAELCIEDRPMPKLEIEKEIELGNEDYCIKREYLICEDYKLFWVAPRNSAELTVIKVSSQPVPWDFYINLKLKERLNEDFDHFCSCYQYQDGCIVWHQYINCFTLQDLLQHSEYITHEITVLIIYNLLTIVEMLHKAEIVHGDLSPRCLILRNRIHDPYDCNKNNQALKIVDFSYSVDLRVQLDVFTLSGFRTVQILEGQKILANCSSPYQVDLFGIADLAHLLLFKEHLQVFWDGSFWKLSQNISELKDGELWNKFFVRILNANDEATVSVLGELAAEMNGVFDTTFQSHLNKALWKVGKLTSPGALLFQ
Chain of UniProt Q9H0E9 (Q9H0E9 whole entry, looked up): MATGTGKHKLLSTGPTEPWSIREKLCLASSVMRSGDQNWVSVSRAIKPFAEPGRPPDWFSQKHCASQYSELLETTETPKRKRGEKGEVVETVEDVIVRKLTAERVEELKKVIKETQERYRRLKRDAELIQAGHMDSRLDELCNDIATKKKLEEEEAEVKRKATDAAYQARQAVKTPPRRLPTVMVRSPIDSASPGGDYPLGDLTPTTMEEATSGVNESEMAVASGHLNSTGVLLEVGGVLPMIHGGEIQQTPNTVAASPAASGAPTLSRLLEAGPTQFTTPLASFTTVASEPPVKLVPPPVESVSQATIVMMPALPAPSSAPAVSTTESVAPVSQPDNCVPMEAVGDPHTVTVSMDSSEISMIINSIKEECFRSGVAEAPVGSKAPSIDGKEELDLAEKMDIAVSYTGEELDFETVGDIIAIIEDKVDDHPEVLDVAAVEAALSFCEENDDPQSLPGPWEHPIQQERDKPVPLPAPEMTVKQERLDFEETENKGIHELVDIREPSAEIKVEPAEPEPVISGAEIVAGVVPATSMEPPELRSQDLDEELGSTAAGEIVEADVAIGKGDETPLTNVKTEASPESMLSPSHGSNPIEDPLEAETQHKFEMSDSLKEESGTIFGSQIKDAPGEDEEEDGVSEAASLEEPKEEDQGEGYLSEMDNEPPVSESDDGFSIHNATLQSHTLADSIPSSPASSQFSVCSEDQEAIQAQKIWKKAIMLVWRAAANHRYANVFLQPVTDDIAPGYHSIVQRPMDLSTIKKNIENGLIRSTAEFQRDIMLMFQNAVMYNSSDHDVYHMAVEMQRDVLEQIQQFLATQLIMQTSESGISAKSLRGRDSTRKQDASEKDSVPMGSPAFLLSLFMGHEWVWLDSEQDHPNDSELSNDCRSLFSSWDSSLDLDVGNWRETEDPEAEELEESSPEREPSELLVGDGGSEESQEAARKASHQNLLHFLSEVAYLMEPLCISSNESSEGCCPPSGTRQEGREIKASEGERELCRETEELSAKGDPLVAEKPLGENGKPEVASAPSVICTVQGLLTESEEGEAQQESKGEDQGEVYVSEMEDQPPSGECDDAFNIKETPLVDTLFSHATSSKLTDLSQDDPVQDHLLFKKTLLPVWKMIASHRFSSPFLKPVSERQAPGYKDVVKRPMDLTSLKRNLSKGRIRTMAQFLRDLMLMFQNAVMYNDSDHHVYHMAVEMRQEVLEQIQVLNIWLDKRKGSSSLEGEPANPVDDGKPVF
Chain of UniProt Q8N6H7 (Q8N6H7 whole entry, looked up): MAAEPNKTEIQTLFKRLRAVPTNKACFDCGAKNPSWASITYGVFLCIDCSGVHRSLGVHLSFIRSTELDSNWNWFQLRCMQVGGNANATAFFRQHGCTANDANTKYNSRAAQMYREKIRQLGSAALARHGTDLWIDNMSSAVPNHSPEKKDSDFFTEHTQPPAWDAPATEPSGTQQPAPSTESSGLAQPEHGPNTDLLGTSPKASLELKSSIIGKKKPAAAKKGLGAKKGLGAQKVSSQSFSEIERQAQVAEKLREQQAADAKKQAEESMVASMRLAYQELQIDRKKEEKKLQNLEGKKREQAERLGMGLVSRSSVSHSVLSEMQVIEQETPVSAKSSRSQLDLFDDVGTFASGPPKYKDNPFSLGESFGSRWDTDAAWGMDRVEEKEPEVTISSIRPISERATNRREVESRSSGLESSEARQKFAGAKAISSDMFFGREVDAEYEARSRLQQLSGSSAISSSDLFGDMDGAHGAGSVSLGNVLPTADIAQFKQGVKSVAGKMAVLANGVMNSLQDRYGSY

log2 fold change, inactive:
AHSA1 (UniProt O95433) 0.002
AARS2 (UniProt Q5JTZ9) 0
APOB (UniProt P04114) 0.042
ABCA4 (UniProt P78363) 0.128
ANAPC2 (UniProt Q9UJX6) 0.018
ATP12A isoform 2 (UniProt P54707) 0.013
BRD8 (UniProt Q9H0E9) 0
ATP6V1C1 (UniProt P21283) -0.102
BMP2K (UniProt Q9NSY1) 0.003
ALDH9A1 isoform 3 (UniProt P49189) 0.059
ARFGAP2 (UniProt Q8N6H7) -0.016
BRAP (UniProt Q7Z569) -0.032
AP2S1 (UniProt P53680) -0.054
AHCYL1 (UniProt O43865) 0.035
ADAM15 (UniProt Q13444) -0.026
BUB1B isoform 3 (UniProt O60566) -0.092
AP2A1 (UniProt O95782) -0.054
BPHL (UniProt Q86WA6) 0.009
ARAF (UniProt P10398) 0.011
ATAD3B (UniProt Q5T9A4) -0.05
ATG9A (UniProt Q7Z3C6) 0
AURKA (UniProt O14965) -0.05
BID isoform 2 (UniProt P55957) 0.052
ATP9B (UniProt O43861) 0.061
ARFGEF1 (UniProt Q9Y6D6) 0.016
ATP6V0A1 isoform 3 (UniProt Q93050) -0.068
AMD1 (UniProt P17707) -0.018
ATL2 (UniProt Q8NHH9) 0.011
ALDH18A1 (UniProt P54886) 0
ACTR1B (UniProt P42025) 0.066
BZW2 (UniProt Q9Y6E2) 0.04
ACSL5 isoform 3 (UniProt Q9ULC5) 0.02
ACSL1 (UniProt P33121) -0.004
ATIC (UniProt P31939) 0.018
ADD1 isoform 3 (UniProt P35611) 0.048
ACAD9 (UniProt Q9H845) 0.01
